Shiga toxin inh = Shiga toxin inhibition; Vero cells, Shiga toxin protein synthesis inhibition reporter; inhibition, % at 38.7 µM; 290,000 tested, 9.2% active; AID 2315; in the data active means inhibition mostly above about 28%, no sharp cut-off; inactive means mostly below about 43%; further: 0% is about no effect
HCMV antiviral = human cytomegalovirus inhibition; HFF cells, HCMV-luciferase reporter, 72 h; active compounds read low; activity change, negative = inhibition, % at 57.5 µM; 410,000 tested, 4.5% active; in the data active means activity change below about -60%; inconclusive means no clear call, values can overlap the other calls; inactive means above about -39%; further: on the % scale 0 is the no-effect control and ±100 the full control effect
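HFF cells seeded 16 h at 37C, treated with compounds, infected with luciferase-reporter HCMV at MOI 1 PFU/cell; luciferase read at 72 h post infection, normalized to buffer-only and Salinomycin controls.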
Pf growth 96h = P. falciparum growth inhibition at 96 hours. P. falciparum luciferase reporter growth, 96 h. Potency, µM (titrated, usually from 28.7 µM), for inactives: at the highest dose activity change, negative = inhibition, actives largely listed as inhibitors. 320,000 tested, 6.9% active; further: potency means the concentration at half of the fitted maximal effect; on the % scale 0 is the no-effect control and ±100 the full control effect
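Delayed-death screen, second-generation endpoint: infected erythrocytes, 2% hematocrit, 0.05% parasitemia final; 96 hours at 37 C, 5% CO2; luciferase detection reagent; luminescence decrease equals reduced growth.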
Pf growth 48h = P. falciparum growth inhibition at 48 hours (one generation). Potency, µM (highest dose often 28.7 µM), for the others: top-dose activity change, negative = inhibition, most hits filed as inhibitors. AID 504832. P. falciparum luciferase growth in erythrocytes, 48 h. 310,000 tested, 5.9% active; further: potency means the concentration at half of the fitted maximal effect; on the % scale 0 is the no-effect control and ±100 the full control effect
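In quantitative HTS format, infected erythrocytes bearing luciferase-reporter parasites were treated for a single generation at 37 C. Luminescence after adding detection reagent served as the growth measure.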
CHX counter = affects cycloheximide protein synthesis inhibition readout, counter-screen; cell reporter, cycloheximide protein synthesis inhibition counterscreen; max response, %; 300,000 tested, 12% active; in the data active means max response mostly above about 13%, no sharp cut-off; inactive means mostly below about 14%; further: read at 38.3 µM for the half of the compounds with a filed dose; 0% is about no effect
Active calls of the source: *; i = inactive; ? = inconclusive; · = not tested or not shown; [ ] = remark or other dose. Compounds with a hit are over-represented: about 20% of the library has one in this group of screens. Unless noted, the call rests on the fitted dose curve; in most records, active means well fitted inhibition curve with a large enough effect; inconclusive means small, poorly fitted or top-dose-only effect, or another doubt; inactive means no such curve, though single readings can be large or run the other way.

SMILES	Shiga toxin inh	HCMV antiviral	Pf growth 96h	Pf growth 48h	CHX counter
Oc1ccc(-c2nccc(-c3ccccn3)n2)cc1	88*	256	62%	214%	81*
CC1C(=O)N(c2ccc(S(=O)(=O)N(C)C)cc2)C1(/C=C/c1ccccc1)C(=O)NC1CCCC1 (stereo unspecified)	-5	-19	51%	9.3µM*	3
COC(=O)c1cc(NC(=S)NCc2ccc(Cl)cc2)cc(C(=O)OC)c1	1	-76*	?	14%	-6
O=C(Nc1cccc(F)c1)c1ccc(Br)o1	77*	-97*	57%	89%	60*
COc1ccc(N2CCN(C(=O)CNC(=O)c3cccs3)CC2)cc1	-4	8	12%	18%	1
N#C/C(=C\c1ccc(-c2ccc(C(=O)O)cc2)o1)C(=O)NCC1CCCO1 (stereo unspecified)	-4	·	0%	6%	8
Cc1cc(S(=O)(=O)Nc2cc3c(cc2NCc2ccccc2)n(C)c(=O)n3C)ccc1F	·	-21	·	·	·
Cn1cnc2c1c(=O)n(Cc1ccc(Cl)cc1Cl)c(=O)n2C	·	18	9.3µM*	-6%	-4
COc1ccc(-c2cn3c(n2)CCC3)cc1	54*	44	-5%	78%	38*
COc1cc(CNC(=O)c2ccc(NC(=O)N3CCCCc4ccccc43)cc2)cc(OC)c1OC	·	15	·	·	·
COc1ccc(NC(=O)CCOc2ccccc2C)cc1S(=O)(=O)N1CCCCC1	·	?	?	12µM*	·
COC(=O)Cc1csc(Nc2ccc(Cl)cc2)n1	36	-21	40%	67%	22*
COc1ccccc1C(=O)N1c2ccccc2C(C)(c2ccc(Cl)cc2)CC1(C)C (stereo unspecified)	·	-72*	·	·	·
Cc1cc(SCC(=O)c2cccs2)n2nc(C)c(-c3ccccc3)c2n1	39*	19	0%	?	39*
CCc1ccc(OCC(=O)O/N=C(\N)c2ccncc2)c(Br)c1	85*	138	7.4µM*	179%	46*
COc1ccc(Cl)cc1NC(=O)CN(c1cc(C)cc(C)c1)S(=O)(=O)c1c(C)n[nH]c1C	·	-23	·	·	·
O=C(CCc1nnc(-c2ccccc2)o1)NCc1cc(F)ccc1F	29	26	?	-10%	17*
N/C(=N\OC(=O)CCCOc1ccc(Cl)cc1Cl)c1ccncc1	28	-13	22%	-11%	8
Cc1c(Br)cc(C(=O)N2CCN(CCO)CC2)c(C)c1C	-7	-101*	?	-2%	-1
CCn1c(O)c(/C=N/NC(=O)c2ccccc2)c(=O)n(CC)c1=S	52*	73	46%	11%	47*
Cc1[nH]c(=O)[nH]c(=O)c1S(=O)(=O)Nc1ccc(F)c([N+](=O)[O-])c1	4	43	-1%	16%	1
Cc1cc(C)c(NC(=O)NC(=O)c2cccc(F)c2)c(C)n1	37	42	158%	35%	15*
C=CCOn1c(=O)c(-c2cc3ccccc3o2)[n+]([O-])c2ccccc21	120*	162	?	?	38*
CC(C)C[C@H]1CN(CCCC[C@H]2CNC(=O)C(=O)N2CCc2ccc(O)cc2)C(=O)C(=O)N1CCc1ccccc1	·	-36	·	·	·
Cc1ccc(S(=O)(=O)c2nc(-c3ccc(F)cc3)oc2N2CCN(c3ccccc3)CC2)cc1	·	0	·	·	·
SMILES	Shiga toxin inh	HCMV antiviral	Pf growth 96h	Pf growth 48h	CHX counter
COc1ccccc1NC(=O)Cn1cc(C#N)c2ccccc21	-17	55	-100%	·	-2
Cc1ccnc(NC(=O)C2CCN(S(=O)(=O)c3ccc4c(c3)CC(C)N4C(=O)C3CCC3)CC2)c1 (stereo unspecified)	11	?	?	10µM*	13
Cc1ccccc1NC(=O)Nc1ccccc1C(N)=O	14	-15	i	0%	-3
COCCN(C(=O)CSc1nnc(C)n1Cc1ccccc1)c1c(N)n(Cc2ccccc2)c(=O)[nH]c1=O	-1	·	15%	-3%	-1
COc1cc(C2NCC(c3ccc(Cl)cc3Cl)c3c2[nH]c2ccccc32)cc(OC)c1OC (stereo unspecified)	-6	?	12µM*	13µM*	-1
CC(C)CCNC(=O)C1CCC(=O)N1CCc1ccccc1 (stereo unspecified)	-7	1	0%	5%[0.00184 µM]	-5
O=S(=O)(O)c1cccc2cccnc12	-4	·	·	·	11
CCOc1ccccc1NC(=O)CSc1nnc(C2CC2)n1CC	-8	12	?	5%	4
CC(C)OC(=O)c1cccc(NC(=O)c2ccccc2)c1	69*	?	145%	211%	26*
Cc1ccccc1OCCC(=O)N1CCN(S(=O)(=O)c2ccc(Br)cc2)CC1	·	?	?	-19%	·
CCC(=O)N(C(=O)CC)N1CCN(c2ccncc2S(=O)(=O)N2CCCCC2)CC1	-27	22	?	?	-3
C[C@H](CO)N1C[C@H](C)[C@@H](CN(C)C(=O)NC2CCCCC2)Oc2c(NC(=O)Cc3ccccc3)cccc2C1=O	·	-13	·	·	·
O=S(=O)(Nc1nc2ccccc2nc1-[n+]1cccc(N=C([O-])c2ccccc2Cl)c1)c1ccccc1	4	·	8.3µM*	8.3µM*	11
CCOC(=O)C1CCCN(C(=O)CCn2nnnc2CN2CCOCC2)C1 (stereo unspecified)	-5	11	6%	42%	8
NS(=O)(=O)c1cc(C(=O)OCC(=O)c2ccc3c(c2)OCCO3)ccc1Cl	59*	1	-41%	-11%	40*
Cc1ccn2c(Nc3ccc4c(c3)OCCO4)c(-c3ccccc3O)nc2c1	·	13	·	·	·
C#CCOCCOCCOCCNc1nc(N2CCN(C(=O)CCCCCCCCCCNC(=O)Cn3cc(CCCCCN)nn3)CC2)nc(N2CCN(C(=O)CCCCCCCCCCNC(=O)[C@H]([C@@H](C)CC)n3cc(CCCCN=C(N)N)nn3)CC2)n1	·	·	3.3µM*	2.1µM*	·
COC1=C2C[C@H](C)C[C@H](OC)[C@H](O)[C@@H](C)/C=C(/C)[C@H](OC(N)=O)[C@@H](OC)/C=C\C=C(\C)C(=O)NC(=CC1=O)C2=O	-8	·	·	·	-1
Cc1nc2scc(-c3ccccc3)c2c(=O)n1N	-5	?	-20%	·	-1
C/C=C1/C2C=C(C)CC1(N)c1ccc(=O)[nH]c1C2 (stereo unspecified)	-3	·	·	·	4
CCn1cnc2cc(NCc3cccs3)ccc21	188*	-4	7%	124%	31*
C=CCNC(=S)NNC(=O)Cn1c(-c2ccccc2)cc(=O)n2ncnc12	8	11	7%	12%	-1
Cc1[nH]c2ccccc2c1C(=O)CN1C(=O)NC2(CC(C)CC(C)(C)C2)C1=O (stereo unspecified)	-3	-1	10µM*	?	-2
Cc1ccc(NC(=O)/C=C/c2ccc3c(c2)OCO3)cc1S(=O)(=O)N1CCOCC1	3	?	?	-2%	13*
CCC(=O)Nc1ccc(C(=O)N/N=C/c2ccc([N+](=O)[O-])cc2)cc1	1	40	?	-5%	-2
SMILES	Shiga toxin inh	HCMV antiviral	Pf growth 96h	Pf growth 48h	CHX counter
COc1ccccc1N(CC(=O)Nc1cc(C)on1)S(=O)(=O)c1cccc(C(F)(F)F)c1	·	-64*	?	13µM*	·
O=C(OCC(=O)N1CCN(c2ccccc2)CC1)c1cccs1	·	-31	41%	6%	·
C/C(=N/NC(=O)CNC(=O)c1ccccn1)c1ccccc1	10	38	124%	81%	10
FC(F)(F)c1ccc(CN2C[C@@H]3C(c4ccc(C(F)(F)F)cc4)C4(c5cccnc5)CC3(C4)[C@H]2c2ccccc2)cc1 (stereo partly specified)	3	-73*	2.1µM*	2.1µM*	-3
Cc1ccc(S(=O)(=O)N/N=C/c2ccc(O)cc2O)cc1[N+](=O)[O-]	58*	?	7%	19%	18*
O=C(CNC(=O)c1ccc(Cl)c([N+](=O)[O-])c1)OC1CCCCC1=O (stereo unspecified)	·	-11	3%	0%	·

High-throughput results as filed in PubChem.
